Assay results taken from publication PMC5540273 (PLoS ONE, 2017).

How the values were obtained:
Conditions in all cases: concentration: 1 μM, replicates: in singlicate; n = 1
STK36 = tested on: STK36
STK39 = tested on: STK39
SYK = tested on: SYK
SgK110 = tested on: SgK110
TAK1 = tested on: T1, TAK1
T1 construct: gene MAP3K7

TAOK1 = tested on: TAOK1
TAOK2 = tested on: TAOK2
TAOK3 = tested on: TAOK3
TBK1 = tested on: TBK1
TEC = tested on: TEC
TESK1 = tested on: TESK1
TGFBR1 = tested on: TGFBR1
TGFBR2 = tested on: TGFBR2
TIE1 = tested on: TIE1
TIE2 = tested on: T2, TIE2
T2 construct: gene TEK

TLK1 = tested on: TLK1
TLK2 = tested on: TLK2
TNIK = tested on: TNIK
TNK1 = tested on: TNK1
TNK2 = tested on: TNK2
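Note: KINOMEscan kinase panel screen.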

Row | Structure (SMILES) | %Inh (STK36) [%] | %Inh (STK39) [%] | %Inh (SYK) [%] | %Inh (SgK110) [%] | %Inh (TAK1) [%] | %Inh (TAOK1) [%] | %Inh (TAOK2) [%] | %Inh (TAOK3) [%] | %Inh (TBK1) [%] | %Inh (TEC) [%] | %Inh (TESK1) [%] | %Inh (TGFBR1) [%] | %Inh (TGFBR2) [%] | %Inh (TIE1) [%] | %Inh (TIE2) [%] | %Inh (TLK1) [%] | %Inh (TLK2) [%] | %Inh (TNIK) [%] | %Inh (TNK1) [%] | %Inh (TNK2) [%]
1 | COc1cccc2c(-c3ccncc3)c(-c3ccc(F)cc3)nn12 [GW468513] | 54 | 14 | 0 | 0 | 0 | 0 | 0 | 0 | 2 | 4 | 0 | 65 | 47 | 33 | 0 | 0 | 0 | 69 | 0 | 14
2 | CC(C)c1nc(-c2cccc(NS(=O)(=O)c3c(F)cccc3F)c2)c(-c2ccnc(Nc3ccc(N4CCOCC4)nc3)n2)s1.Cl [GSK1723980] | 100 | 10 | 69 | 0 | 81 | 0 | 0 | 0 | 18 | 80 | 100 | 93.1 | 92.4 | 92.5 | 97.2 | 16 | 0 | 12 | 100 | 98.5
3 | Cn1cc(-c2cnc(N)c3c(-c4ccc5c(c4)CCN5C(=O)Cc4ccccc4)csc23)cn1 [GSK2593074] | 0 | 0 | 16 | 8 | 33 | 0 | 0 | 0 | 23 | 14 | 53 | 6 | 4 | 84 | 84 | 31 | 5 | 8 | 19 | 62
4 | COC(=O)Nc1nc2ccc(Oc3ccc(CC(=O)Nc4cc(C(F)(F)F)ccc4F)cc3)cc2[nH]1 [GW680903] | 7 | 0 | 0 | 0 | 0 | 0 | 0 | 0 | 4 | 0 | 17 | 17 | 0 | 94 | 36 | 14 | 0 | 0 | 0 | 17
5 | Fc1cc(Cl)ccc1Nc1ccnc2cc(-c3ccc(CN4CCSCC4)o3)ccc12 [GW560106] | 0 | 4 | 51 | 0 | 0 | 0 | 0 | 0 | 6 | 0 | 17 | 0 | 71 | 1 | 6 | 0 | 0 | 47 | 87 | 75
6 | c1ccc(Oc2ccc(Nc3ccnc4cc(-c5ccc(CN6CCCCC6)o5)ccc34)cc2)nc1 [GW567143] | 0 | 0 | 0 | 0 | 0 | 0 | 0 | 0 | 0 | 41 | 16 | 0 | 0 | 23 | 0 | 0 | 0 | 14 | 56 | 36
7 | CCNc1nccc(-c2c(-c3ccc(F)cc3)ncn2C2CCN(C)CC2)n1 | 25 | 0 | 0 | 0 | 0 | 0 | 0 | 0 | 1 | 14 | 0 | 0 | 0 | 100 | 0 | 17 | 0 | 24 | 0 | 0
8 | CN(c1ccc(NC(=O)Nc2cccc(Cl)c2)cc1)c1ccnc(N)n1.Cl [GW830707] | 0 | 0 | 2 | 0 | 19 | 0 | 8 | 0 | 0 | 0 | 4 | 71 | 0 | 86 | 19 | 0 | 5 | 0 | 28 | 3
9 | Cc1ccc(NC(=O)c2ccnc(N3CCCCC3)c2)cc1-c1ccc(C(=O)NCC2CC2)cc1 [GW775610] | 0 | 15 | 0 | 0 | 0 | 0 | 0 | 0 | 0 | 0 | 1 | 6 | 0 | 0 | 0 | 100 | 0 | 0 | 0 | 0
10 | CC(=O)Nc1cn2nc(Oc3cccc(NC(=O)c4cccc(C(F)(F)F)c4)c3)ccc2n1 | 0 | 15 | 14 | 0 | 21 | 0 | 34 | 0 | 57 | 18 | 13 | 9 | 0 | 81 | 65 | 0 | 0 | 38 | 68 | 0
11 | Cn1cc(-c2ccc3c(c2)CCN3C(=O)Cc2cc(F)cc(F)c2F)c2c(N)ncnc21 [GSK2634140] | 0 | 0 | 41 | 0 | 48 | 0 | 0 | 0 | 17 | 0 | 22 | 10 | 0 | 76 | 52 | 3 | 0 | 5 | 8 | 7
12 | O=C(Nc1n[nH]c2nc(-c3ccccc3O)ccc12)C1CC1 [SB-711880] | 0 | 0 | 0 | 0 | 9 | 9 | 0 | 0 | 27 | 63 | 0 | 0 | 0 | 16 | 0 | 22 | 0 | 79 | 20 | 0
13 | O=C(Nc1n[nH]c2nc(-c3ccccc3)ccc12)C1CC1 [SB-708999] | 8 | 0 | 0 | 0 | 0 | 40 | 0 | 7 | 8 | 0 | 17 | 0 | 0 | 15 | 3 | 0 | 0 | 79 | 0 | 2
14 | CCOc1nccc(-c2c(-c3ccc(F)cc3)ncn2C2CCNCC2)n1 [SB-249175] | 24 | 74 | 32 | 0 | 34 | 100 | 0 | 73 | 23 | 10 | 12 | 19 | 11 | 23 | 19 | 0 | 15 | 49 | 21 | 0
15 | Cc1cccc(Nc2nc(NCCN)ncc2C(N)=O)c1 [GSK1292139] | 0 | 14 | 97 | 91.1 | 83 | 15 | 66 | 9 | 28 | 40 | 0 | 0 | 0 | 0 | 0 | 18 | 17 | 89 | 0 | 0
16 | Fc1cc(Cl)ccc1Nc1ccnc2cc(-c3ccc(CN4CCOCC4)o3)ccc12 [GW560109] | 0 | 10 | 16 | 3 | 0 | 0 | 0 | 0 | 0 | 76 | 13 | 0 | 83 | 13 | 8 | 0 | 0 | 53 | 81 | 82
